From the supplement of paper PMC11732987, “Enantioselective OTUD7B fragment discovery through chemoproteomics screening and high-throughput optimisation” (Communications Chemistry, 2025)

These compounds were tested against USP16 (UniProt Q9Y5T5) (assay: log2 ratio of Biotin-Ahx-Ub-VS probe labelling (fragment/DMSO); higher = less target engagement (more negative = stronger competition), active = hit call of the paper (q ≤ 0.05, log2 ratio ≤ -1)). Settings: compound concentration: 200 uM; treatment time: 3 h.
Sequence of USP16 (Q9Y5T5 whole entry, looked up, the tested form may be a part): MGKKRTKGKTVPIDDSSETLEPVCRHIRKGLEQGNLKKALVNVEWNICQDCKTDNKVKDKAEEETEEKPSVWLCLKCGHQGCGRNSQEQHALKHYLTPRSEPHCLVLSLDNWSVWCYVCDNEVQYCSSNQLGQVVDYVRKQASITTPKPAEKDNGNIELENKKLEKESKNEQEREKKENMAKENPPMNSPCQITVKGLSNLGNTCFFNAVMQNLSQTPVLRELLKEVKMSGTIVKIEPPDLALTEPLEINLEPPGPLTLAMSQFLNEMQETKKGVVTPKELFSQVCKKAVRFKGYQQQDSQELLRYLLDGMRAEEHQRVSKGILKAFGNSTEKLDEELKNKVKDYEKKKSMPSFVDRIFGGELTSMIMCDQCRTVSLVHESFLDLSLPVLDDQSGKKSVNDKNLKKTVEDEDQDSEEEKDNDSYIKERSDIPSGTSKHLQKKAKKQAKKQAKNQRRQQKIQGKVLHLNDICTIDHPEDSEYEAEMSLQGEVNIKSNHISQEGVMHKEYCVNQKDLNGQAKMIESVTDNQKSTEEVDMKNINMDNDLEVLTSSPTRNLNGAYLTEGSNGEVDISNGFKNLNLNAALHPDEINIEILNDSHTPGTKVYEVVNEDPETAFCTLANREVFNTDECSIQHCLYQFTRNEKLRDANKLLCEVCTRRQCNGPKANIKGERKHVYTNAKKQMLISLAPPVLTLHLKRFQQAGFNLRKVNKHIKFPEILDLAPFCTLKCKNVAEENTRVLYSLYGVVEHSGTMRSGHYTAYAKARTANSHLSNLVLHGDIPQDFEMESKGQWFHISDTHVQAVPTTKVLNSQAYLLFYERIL
How it was run: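 Labelled DUBs from HEK293T lysate were NeutrAvidin-enriched, digested with LysC and trypsin, and run by diaPASEF LC-MS/MS. Before that, each 495 µg sample in Tris/CHAPS/IGEPAL buffer with protease inhibitors was treated in triplicate with fragment at 200 µM or vehicle for 3 h, then with Biotin-Ahx-Ub-VS at 0.5 µM final for 1 h. Values are average log2 ratios of fragment over vehicle by unpaired t-test, based on global-median-normalised Spectronaut label-free quantities from proteins with ≥2 unique peptides.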

log2 ratio of Biotin-Ahx-Ub-VS probe labelling, inactive:
Cl.Cn1cnc2cc(CNC(=O)CCl)ccc21 -0.459
N#Cc1ccc(CNC(=O)CCl)cc1 0.29
Cc1nc(CN2CCCN(C(=O)CCl)CC2)no1.Cl -0.188
Cc1ccc(C)c(NC(=O)CCl)c1 -0.0434
Cc1cc(CC(C)NC(=O)CCl)n[nH]1 (stereo not given) 0.186
O=C(CCl)N1CCCN(C(=O)c2ccc(Cl)cc2)CC1 -0.13
Cl.O=C(CCl)NCCN1CCc2ccccc21 -0.252
CC1(NC(=O)CCl)CCS(=O)(=O)C1 (stereo not given) 0.0352
N#Cc1ccc(Cl)cc1NC(=O)CCl -0.655
O=C(CCl)N1CCCC1c1ccsc1 (stereo not given) -0.254
O=C(CCl)NCc1ccc(N2CCOCC2)nc1 -0.342
O=C(CCl)NCc1cccc(F)c1 -0.133
COc1ccccc1C(C)NC(=O)CCl (stereo not given) -0.386
COc1ccc(Cl)cc1NC(=O)CCl -0.286
O=C(CCl)N1CCC(c2nc3ccccc3o2)CC1 0.149
